Rows were chosen to be rich in hits. Some 1.2% of all compounds tested hit in one or more screens of this group.
KCNH2 WT inh: blocks the wildtype human KCNH2 potassium channel. activity change, % at 1.84 µM. 0.37% of 340,000 active. U2OS, BacMam KCNH2, thallium flux FluxOr; stronger effect = lower value. Q12809;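 active means maximum activity change below -70%; inconclusive means maximum activity change between -70% and -50%; inactive means maximum activity change above -50%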; further: on the % scale 0 is the no-effect control and ±100 the full control effect
Target sequence (Q12809 whole entry, looked up): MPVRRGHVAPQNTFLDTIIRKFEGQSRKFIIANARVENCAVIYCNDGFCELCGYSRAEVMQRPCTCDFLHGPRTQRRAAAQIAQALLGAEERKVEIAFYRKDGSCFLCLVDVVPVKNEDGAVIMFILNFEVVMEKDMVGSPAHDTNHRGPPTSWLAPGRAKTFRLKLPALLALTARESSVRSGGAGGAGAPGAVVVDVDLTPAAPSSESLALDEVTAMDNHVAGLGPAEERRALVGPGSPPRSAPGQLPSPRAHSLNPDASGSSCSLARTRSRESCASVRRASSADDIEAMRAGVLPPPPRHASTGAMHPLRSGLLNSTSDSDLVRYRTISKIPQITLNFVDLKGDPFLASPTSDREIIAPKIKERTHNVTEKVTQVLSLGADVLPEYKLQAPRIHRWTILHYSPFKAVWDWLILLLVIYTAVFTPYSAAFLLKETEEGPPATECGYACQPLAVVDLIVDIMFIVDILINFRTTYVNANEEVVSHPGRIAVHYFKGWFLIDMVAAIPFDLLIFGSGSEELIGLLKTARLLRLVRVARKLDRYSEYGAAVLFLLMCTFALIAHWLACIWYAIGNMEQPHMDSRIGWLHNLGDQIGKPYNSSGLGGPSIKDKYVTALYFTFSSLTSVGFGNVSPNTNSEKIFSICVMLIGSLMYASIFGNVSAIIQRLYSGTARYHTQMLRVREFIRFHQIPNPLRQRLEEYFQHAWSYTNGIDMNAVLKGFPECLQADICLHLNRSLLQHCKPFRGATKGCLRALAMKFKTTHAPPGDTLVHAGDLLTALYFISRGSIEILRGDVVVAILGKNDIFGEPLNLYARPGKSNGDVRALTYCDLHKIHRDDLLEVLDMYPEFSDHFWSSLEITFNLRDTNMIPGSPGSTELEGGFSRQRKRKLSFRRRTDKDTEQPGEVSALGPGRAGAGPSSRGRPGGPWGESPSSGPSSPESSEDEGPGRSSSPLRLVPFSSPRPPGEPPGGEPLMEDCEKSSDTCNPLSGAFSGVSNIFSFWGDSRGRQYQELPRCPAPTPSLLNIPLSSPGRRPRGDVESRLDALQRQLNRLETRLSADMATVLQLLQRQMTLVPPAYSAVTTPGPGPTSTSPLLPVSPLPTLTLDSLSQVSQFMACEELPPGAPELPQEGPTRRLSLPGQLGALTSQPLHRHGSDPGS
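U2OS cells were transduced with wild-type KCNH2 virus (2.03 x 10^8 / mL) for 4 h at room temperature, then cultured overnight at 37 C. Thallium flux was read with FluxOr dye. Rate constants were normalized to DMSO controls.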
KCNH2 3.1 block: blocks the human KCNH2 3.1 channel isoform | U2OS KCNH2 3.1, thallium flux FluxOr; stronger effect = lower value | AID 720553 | activity change, % (tested at about 1.8 µM) | 0.95% of 340,000 active;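 active means maximum activity change below -70%; inconclusive means maximum activity change from -70% to -50%; inactive means maximum activity change above -50%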;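 further: thallium influx rate constant from kinetic fluorescence after stimulation buffer; on the % scale 0 is the no-effect control and ±100 the full control effect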
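Virally transduced U2OS (3.1 isoform, 4 h infection in dark at RT) → overnight 37 C → FluxOr + Red40 in HBSS/HEPES, 45 min → stimulation buffer, 2 min kinetic read → rate constant vs DMSO controls.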
Tb PFK block: T. brucei PFK enzyme inhibition. T. brucei PFK, ADP-Glo luminescence. Potency, µM (highest dose often 57.5 µM), for the others: at the highest dose activity, negative = inhibition, most hits filed as inhibitors. 0.17% of 330,000 active. AID 485367; active means well fitted inhibition curve with a large enough effect; inconclusive means small, poorly fitted or top-dose-only effect, or effect the other way;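 further: potency means the concentration at half of the fitted maximal effect; 0% = uninhibited 1x PFK enzyme wells and -100% = no-enzyme wells; nearly all actives have a fitted effect of over 60% in size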
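PFK 1.25 nM, F6P 0.5 mM, ATP 0.1 mM, 0.1 M TEA pH 8.0, 5 mM MgCl2, 0.01% Tween20, 0.1% BSA; 45 min RT. ADP-Glo readout. qHTS titration up to 57 uM; curves fitted, compounds curve-classed.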
TSG101-PTAP inh: blocks PTAP/TSG101 interaction to inhibit HIV-1 budding. 340,000 tested, under 10 active. Fluorescence polarization, FITC-PTAP peptide / Tsg101 binding. Potency, µM (series often up to 115 µM), for the others: at the highest dose activity change, negative = inhibition, usual class: inhibitors. Q99816; active means well fitted inhibition curve with a large enough effect in the main read-out, with a control signal flat, not every such curve was filed as active; inconclusive means small, poorly fitted or top-dose-only effect, or effect the other way, or a change in a side signal; inactive means no such curve, though single readings can be large or run the other way; further: potency means the concentration at half of the fitted maximal effect; % of control where 0% means no effect
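Fluorescence anisotropy tracks displacement of a FITC-tagged PTAP peptide (50 nM) from the Tsg101 binding domain (10 uM), following a 20 min room-temperature incubation at pH 7.5.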
Numbers without * were called inactive; ? = inconclusive; . = no result given; [ ] = dose if it differs, or a comment.

SMILES	KCNH2 WT inh	KCNH2 3.1 block	Tb PFK block	TSG101-PTAP inh
O=C(CSc1ccc(Cl)cc1)Nc1ccc(N2CCN(C(=O)c3ccc(Cl)cc3)CC2)cc1	-132.9*	-89.0*	-3.6%[0.46 µM]	-3.5%
COc1ccc(CN2CCN(Cc3cccc(Oc4ccccc4)c3)CC2)c(OC)c1OC	?	-73.4*	-0.4%	-0.2%
C[C@H](CO)N1C[C@H](C)[C@@H](CN(C)S(=O)(=O)c2ccc(F)cc2)Oc2c(NC(=O)NC3CCCCC3)cccc2C1=O	-7.4	2.3	-2.1%	-1.6%
CC1CN(CC(O)COc2ccc(C#N)cc2)CCN1CC(O)COc1ccc(C#N)cc1 (stereo not drawn)	-118.4*	-102.2*	2.4%	1.1%
CCN1CCN(C(c2nnnn2Cc2ccc3c(c2)OCO3)C(C)C)CC1 (stereo not drawn)	4.0	-2.1	-2.1%	-0.9%
CCOc1ccc(CN2CCC(Cc3ccccc3)CC2)cc1	-84.9*	-91.9*	-0.6%	-11.3%
OC(CNCCc1ccc(C(F)(F)F)cc1)COC(c1ccccc1)c1ccccc1 (stereo not drawn)	.	-74.1*	-12.9%	-6.4%
O=C(Cc1cccs1)Nc1cccc(C(=O)Nc2ccco2)c1	-10.8	-70.1*	3.6%	-4.6%
CCN(CC)c1ccc(S(=O)(=O)N2CCOCC2)cc1NC(=O)CSc1ccccc1	13.5	-10.3	-3.5%	-6.4%
COC(=O)c1c(NC(=O)/C=C/C(=O)O)sc(Cc2ccccc2)c1C	2.3	19.6	0.6%	-2.3%
CCn1c(=O)c(C(=O)CN(C)Cc2ccc(F)cc2)c(N)n(Cc2ccccc2)c1=O	-10.1	-84.3*	-2.4%	-1.5%
CCOc1ccc(CN2CCN(Cc3cc4c(cc3Cl)OCO4)CC2CCO)cc1 (stereo not drawn)	-110.7*	-119.2*	-4.5%	-11.6%
Oc1ccccc1CNc1cnc2ccccc2c1	-11.1	24.2	-3.9%	-3.1%
COC(=O)c1c(N)sc(Cc2ccccc2)c1C	1.2	-102.5*	-2.7%	0.3%
COc1cccc(/C=N/NC(=O)c2nc(-c3ccccc3)cc(-c3ccccc3)n2)c1	-10.7	-78.3*	7.3%	0.0%
CCOc1cccc2cc(C(=O)Nc3ccccc3-c3ccccc3)c(=O)oc12	-10.2	-6.9	4.7%	0.4%
CCCC[C@]12Cc3ccccc3C(O1)c1c(c3ccccc3oc1=O)O2	.	.	2.1%[11.5 µM]	.
Cc1nn(-c2ccccc2)c(N2CCCC2)c1/C=C1\N=C(c2ccc(OC(C)C)cc2)OC1=O	-4.3	-75.1*	5.2%	?
CCOc1ccc(CN(C)CC(=O)c2c(N)n(Cc3ccccc3)c(=O)n(CC)c2=O)cc1OC	-117.3*	-101.0*	.	-5.2%
Cc1nc(N2CCN(c3ccccn3)CC2)c2c(C)c(C(=O)Nc3ccc(F)cc3F)sc2n1	-15.3	-93.5*	-2.7%	-6.8%
COc1cc2c(cc1OC)CN(CC(=O)Nc1ccccc1C(=O)NC1CC1)CC2	19.1	-5.8	0.9%	-1.2%
O=C(NCCc1ccccc1)/C(=C\c1ccc([N+](=O)[O-])cc1)NC(=O)c1ccc(Br)cc1	-8.1	-17.0	0.0%	-0.1%
Cc1ccc(C(=O)N2CCN(c3ccc(NC(=O)COc4ccccc4C)cc3)CC2)cc1	-133.6*	-95.1*	-6.1%	-1.3%
COc1cc(/C=N\NC(=O)c2ccc(-c3ccccc3)cc2)ccc1OCC(N)=O	-4.7	.	0.1%	2.3%
COc1cccc(-c2nc(CS(=O)(=O)CC(=O)Nc3cc(C)ccc3C)c(C)o2)c1	-1.0	-6.8	1.2%	-6.2%
SMILES	KCNH2 WT inh	KCNH2 3.1 block	Tb PFK block	TSG101-PTAP inh
CCn1c(=O)c(C(=O)CN(C)Cc2cccc(OC)c2OC)c(N)n(Cc2ccccc2)c1=O	2.3	0.2	2.7%	-5.6%
CCCCCC(=O)Nc1cccc(C2=NOC3(C2)C[C@H](C(N)=O)N(C(=O)CCCCC)C3)c1 (stereo partly drawn)	-8.0	-20.8	2.5%	-3.1%
N#Cc1cccc(NC(=O)CNc2cc(S(=O)(=O)N3CCOCC3)ccc2N2CCCC2)c1	-1.8	-5.3	-9.1%	-2.7%
O=C(N/N=C/c1ccccc1Br)C1CC1	-1.7	26.0	7.6%	-6.5%
Cc1cc(C(=O)Nc2ccc(C(=O)O)cc2)c(C)o1	-12.1	11.3	2.9%	3.4%
CCC(=O)OCc1cc(=O)oc2ccc3ccccc3c12	-5.1	1.8	0.4%	-3.8%
Cc1ccccc1C(=O)Nc1c(C(=O)N(CCN(C)C)Cc2ccco2)oc2ccccc12	-92.3*	-84.2*	0.5%	-0.2%
COc1ccc2[nH]c(CN3CCC(n4nccc4NC(=O)C4CC4)CC3)c(C)c2c1	?	-75.9*	0.4%	1.1%
O=C(NNC(=O)c1ccccc1O)c1cccc(Br)c1	3.3	-80.7*	0.8%	-5.4%
O=C(Nc1ccc(CN2CCOCC2)cc1)c1ccc(-c2cc(Cl)ccc2Cl)o1	7.5	-75.8*	-6.7%	-5.7%
O=C(NN1C(=O)C2C3C=CC(C3)C2C1=O)c1cccc(Cl)c1 (stereo not drawn)	-78.0*	-15.5	-11.5%	-4.5%
CCOP(=O)(OCC)C(Nc1ccc(F)cc1)c1ccccc1 (stereo not drawn)	0.9	4.9	-10.4%	2.0%
C/C(=N\NC(=O)c1ccccc1-n1cccc1)C1CC1	-4.2	-75.7*	-3.6%	-6.3%
Cc1cc(C)c(S(=O)(=O)N2CCN(C(=O)C(C)Cn3cncn3)CC2)c(C)c1 (stereo not drawn)	-5.8	-8.0	0.1%	-5.3%
CCN(CC)c1ccc2cc(-c3nnc(-c4ccccc4)o3)c(=O)oc2c1	-96.0*	-40.6	-4.2%	?
Cc1ccc(S(=O)(=O)OCCC2=CC(=O)CCN2Cc2ccccc2)cc1	-1.9	10.3	2.5%	-1.6%
O=C(Nc1ccc(Cl)cc1Cl)c1ccc2ncsc2c1	1.2	10.1	2.6%	-0.9%
O=C(N/N=C\c1ccccc1)c1ccccc1-n1cccc1	-0.1	-12.2	-4.4%	0.8%
Cc1ccc(NC(=O)CN2C(=O)S/C(=C\c3cc(C)n(C)c3C)C2=O)cc1	-0.6	-93.4*	-2.2%	-0.1%
COc1ccc(-c2cc(C(=O)Nc3ccc(OC)cc3OC)no2)cc1	1.6	-108.3*	-0.3%	-0.4%
O=C(CN1C(=O)NC2(CCCC2)C1=O)NCCN1C(=O)S/C(=C\c2ccccc2F)C1=O	-7.6	-0.5	0.0%	-0.8%
COc1cccc(/C=N/NC(=O)c2cnccn2)c1	-22.3	0.0	-0.2%	0.1%
CCCCN(C)C(=O)C1CCN(Cc2ccc(OCc3ccccc3)cc2)CC1	29.8	-74.5*	21.9%	-3.1%
O=C(CC1CCCC1)N1CCCC(Nc2cccc(F)c2)C1 (stereo not drawn)	-5.8	-5.7	-2.9%	3.9%
OCC1(Cc2ccc(Cl)cc2)CCN(CC2CC=CCC2)CC1 (stereo not drawn)	36.4	-72.1*	-2.1%	0.0%
N=c1c(C(=O)NCc2ccc(F)cc2)cc2c(=O)n3ccccc3nc2n1CC1CCCO1 (stereo not drawn)	-122.3*	-86.0*	-4.5%	-18.9%
O=C(c1ccco1)N1CCN(S(=O)(=O)c2ccc(Br)cc2)CC1	-4.8	-3.8	-0.3%	-4.0%
Cc1cccc(CS(=O)(=O)Cc2ccc(C(=O)NCCc3ccccc3)o2)c1	-2.8	15.1	4.7%	-7.1%
O=C(NNC(=O)c1ccccc1O)c1ccc(Br)cc1	3.8	3.8	1.3%	-6.0%
N=c1c(C(=O)NCc2ccc3c(c2)OCO3)cc2c(=O)n3ccccc3nc2n1CC1CCCO1 (stereo not drawn)	-43.2	-29.9	1.3%	0.2%
